The panel holds about 83,000 compounds, 20% with a hit somewhere; the sample as a whole holds those more often.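 For each line, cells grew in 96-well plates with the test compound present at a single concentration for 48 hours.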 Calls of active or inactive are those of the source. How the source made its calls: active means growth percent below 10; inactive means the rest.
How the values were obtained:
Assay in all cases: NCI-60 one-dose screen, 48 h (100 = growth as untreated, 0 = no growth, -100 = all killed)
Conditions in all cases: 10 µM unless noted
SK-MEL-2 melanoma = system: SK-MEL-2 melanoma
EKVX NSCLC = system: EKVX NSCLC
SN12C renal = system: SN12C renal
UO-31 renal = system: UO-31 renal
TK-10 renal = system: TK-10 renal
ACHN renal = system: ACHN renal
CAKI-1 renal = system: CAKI-1 renal
A498 renal = system: A498 renal
CCRF-CEM leukemia = system: CCRF-CEM leukemia
MOLT-4 leukemia = system: MOLT-4 leukemia

Measured: growth

C=C1C(=O)O[C@H]2[C@H]1CC/C(COC(=O)/C=C/C(=O)OC/C1=C/CC[C@@]3(C)O[C@H]3[C@H]3OC(=O)C(=C)[C@@H]3CC1)=C\CC[C@@]1(C)O[C@@H]21
active: SN12C renal 4.73% | UO-31 renal -41.7% | TK-10 renal 0.985% | ACHN renal -13.5% | CCRF-CEM leukemia -12.9% | MOLT-4 leukemia 7.58%
inactive: SK-MEL-2 melanoma 93.4% | EKVX NSCLC 88.2% | CAKI-1 renal 63.3% | A498 renal 102%

C#Cc1cccc(Nc2nc(C)nc3cc(NC(=O)CCl)ccc23)c1
active: SK-MEL-2 melanoma -69.8% | EKVX NSCLC -58.8% | SN12C renal -67.8% | UO-31 renal -91.8% | TK-10 renal -93.9% | ACHN renal -92% | CAKI-1 renal -91% | CCRF-CEM leukemia -12.3% | MOLT-4 leukemia -20.7%
inactive: A498 renal 48.2%

NNCCc1ccc(NC(=O)CCCc2ccc(C(=O)Nc3ccccc3N)cc2)cc1
inactive: SK-MEL-2 melanoma 42.6% | EKVX NSCLC 81.7% | SN12C renal 80.1% | UO-31 renal 69.5% | TK-10 renal 32.5% | ACHN renal 89.2% | CAKI-1 renal 80.6% | A498 renal 60.9% | MOLT-4 leukemia 27.9%
active: CCRF-CEM leukemia 0.638%

CC1=C2[C@@H](CC1)[C@]1(C)O[C@@](C3CCCCC3)(C[C@H]1OC(=O)CO)[C@H]2OC(=O)/C=C/c1ccccc1
inactive: SK-MEL-2 melanoma 80.3% | EKVX NSCLC 83.3% | SN12C renal 32.1% | TK-10 renal 97.6% | CAKI-1 renal 78.4% | CCRF-CEM leukemia 78.5% | MOLT-4 leukemia 67.9%
active: UO-31 renal -5.9% | ACHN renal 3.28% | A498 renal -89.9%

N#Cc1cccc(C2C3=C(COC3=O)N(CCO)c3cc4c(cc32)CCC4)c1 (stereo not given)
inactive: SK-MEL-2 melanoma 24.5% | EKVX NSCLC 41.4% | SN12C renal 34.3% | UO-31 renal 39% | TK-10 renal 54.2% | ACHN renal 26% | CAKI-1 renal 34.7% | MOLT-4 leukemia 13.5%
active: A498 renal -6.54% | CCRF-CEM leukemia 7.42%

COc1ccc(N2CCN(C(=O)c3sc4nc(C)c(Br)c(C)c4c3N)CC2)cc1
inactive: SK-MEL-2 melanoma 85.1% | EKVX NSCLC 79.9% | SN12C renal 95.9% | UO-31 renal 59.4% | TK-10 renal 115% | ACHN renal 92.6% | CAKI-1 renal 82.6% | A498 renal 103% | CCRF-CEM leukemia 97.8% | MOLT-4 leukemia 93%

COc1cc(-c2nc3sccn3c2-c2ccnc(NCCNS(=O)(=O)c3ccc(Cl)cc3)n2)ccc1F
inactive: SK-MEL-2 melanoma 12.6% | EKVX NSCLC 48.8% | SN12C renal 37.4% | TK-10 renal 55.1% | ACHN renal 20.4% | CAKI-1 renal 19.6% | A498 renal 52.8%
active: UO-31 renal 6.85% | CCRF-CEM leukemia 6.78% | MOLT-4 leukemia -3.87%

O=C(O)/C=C/C(=O)Nc1cccc(Cn2nnc3cc(Cl)c(Cl)cc32)c1
inactive: SK-MEL-2 melanoma 114% | EKVX NSCLC 94.3% | SN12C renal 104% | UO-31 renal 79.5% | TK-10 renal 124% | ACHN renal 97.1% | CAKI-1 renal 95% | A498 renal 108% | CCRF-CEM leukemia 99.4% | MOLT-4 leukemia 97.1%

Cc1cccc[n+]1C1c2ccccc2-c2ccccc21
inactive: SK-MEL-2 melanoma 90.2% | EKVX NSCLC 93.8% | SN12C renal 94.2% | UO-31 renal 90.7% | TK-10 renal 89.5% | ACHN renal 107% | CAKI-1 renal 100% | A498 renal 82.9% | CCRF-CEM leukemia 78.5% | MOLT-4 leukemia 98.3%

CCN(CC)CCCN1C(=O)c2c(c(C)c3c(oc4ccc(O)cc43)c2C)C1=O
active: TK-10 renal -27.4% | CCRF-CEM leukemia -19.7%
inactive: SK-MEL-2 melanoma 94.7% | EKVX NSCLC 101% | SN12C renal 63.4% | UO-31 renal 63.7% | ACHN renal 25.9% | CAKI-1 renal 82.4% | A498 renal 94.8% | MOLT-4 leukemia 83.2%

Nc1ccc(-c2csc(-n3[nH]c(=O)ccc3=O)n2)cc1
inactive: SK-MEL-2 melanoma 109% | EKVX NSCLC 88.4% | SN12C renal 103% | UO-31 renal 84.1% | TK-10 renal 120% | ACHN renal 99.5% | CAKI-1 renal 94% | A498 renal 103% | CCRF-CEM leukemia 96.4% | MOLT-4 leukemia 87.6%

Cc1ccc(C2CC(c3nc(-c4ccc(Cl)cc4)oc3C)=NN2C(=O)c2ccncc2)cc1 (stereo not given)
inactive: SK-MEL-2 melanoma 92.9% | EKVX NSCLC 91.3% | SN12C renal 86.8% | UO-31 renal 58.2% | TK-10 renal 106% | ACHN renal 87.3% | CAKI-1 renal 69.2% | A498 renal 82.6% | CCRF-CEM leukemia 90.7% | MOLT-4 leukemia 64.7%

O=C(c1c[nH]c2ccccc12)c1n[nH]c(=S)n1-c1cccc(Br)c1
inactive: SK-MEL-2 melanoma 85.9% | EKVX NSCLC 70.9% | SN12C renal 96.3% | UO-31 renal 86.6% | TK-10 renal 106% | ACHN renal 100% | CAKI-1 renal 77.2% | A498 renal 118% | CCRF-CEM leukemia 90.6% | MOLT-4 leukemia 90.2%

Cc1ccc(/C=C/C(=O)c2ccc(-n3cc(CN4CCN(c5cc6c(cc5F)c(=O)c(C(=O)O)cn6C5CC5)CC4)nn3)cc2)cc1
inactive: SK-MEL-2 melanoma 95.5% | EKVX NSCLC 96% | SN12C renal 67.7% | UO-31 renal 61.8% | TK-10 renal 104% | ACHN renal 89.8% | CAKI-1 renal 69.8% | A498 renal 64.5% | CCRF-CEM leukemia 84.3% | MOLT-4 leukemia 86%

CCOC(=O)c1cc(C(=O)c2cc(OC)c(OC)c(OC)c2)n2ccccc12
inactive: SK-MEL-2 melanoma 40.4% | EKVX NSCLC 42% | SN12C renal 54% | UO-31 renal 50.6% | TK-10 renal 49.3% | ACHN renal 58.4% | CAKI-1 renal 38.9% | CCRF-CEM leukemia 17% | MOLT-4 leukemia 24.3%
active: A498 renal -1.31%

CNC(=O)c1ccccc1Nc1nc(Nc2cc(OC)c(OC)c(OC)c2)ncc1Br
inactive: ACHN renal 12.5% | CCRF-CEM leukemia 71.3% | MOLT-4 leukemia 66.3%
active: SK-MEL-2 melanoma -77.4% | EKVX NSCLC -10.4% | SN12C renal -40.7% | UO-31 renal -17.6% | TK-10 renal -31.4% | CAKI-1 renal 2.5% | A498 renal -88.4%

Cc1cccc(N2CCC(=O)NC2=S)c1
inactive: SK-MEL-2 melanoma 122% | EKVX NSCLC 107% | SN12C renal 98.2% | UO-31 renal 88.2% | TK-10 renal 104% | ACHN renal 107% | CAKI-1 renal 101% | A498 renal 107% | CCRF-CEM leukemia 154% | MOLT-4 leukemia 104%

N#Cc1cncc(-c2ccc3ncnc(Nc4cccc(Cl)c4)c3c2)c1
inactive: SK-MEL-2 melanoma 90.5% | EKVX NSCLC 40.7% | SN12C renal 82.9% | UO-31 renal 71% | TK-10 renal 43.9% | ACHN renal 58.6% | CAKI-1 renal 66.1% | A498 renal 33.4% | CCRF-CEM leukemia 101% | MOLT-4 leukemia 87.5%

COc1ccc(C2=NN(C(C)=O)C(c3cn(-c4ccccc4)nc3-c3ccc(Cl)cc3)C2)cc1 (stereo not given)
active: ACHN renal 8.45%
inactive: SK-MEL-2 melanoma 63.7% | EKVX NSCLC 41.3% | SN12C renal 32.8% | UO-31 renal 38.5% | TK-10 renal 12.1% | CAKI-1 renal 28% | A498 renal 80.2% | CCRF-CEM leukemia 24% | MOLT-4 leukemia 43.6%

O=C(N/N=C\c1ccccc1S(=O)(=O)O)N/N=C/c1ccccc1S(=O)(=O)O
inactive: SK-MEL-2 melanoma 99.8% | EKVX NSCLC 102% | SN12C renal 102% | UO-31 renal 92.5% | TK-10 renal 100% | ACHN renal 98.7% | CAKI-1 renal 88.7% | A498 renal 101% | CCRF-CEM leukemia 102% | MOLT-4 leukemia 92.3%

CCN1C(=O)N(CC)C2C1NN=c1s/c(=C\c3ccc[nH]3)c(=O)n12 (stereo not given)
active: A498 renal -4.45% | CCRF-CEM leukemia 4.06%
inactive: SK-MEL-2 melanoma 23.4% | EKVX NSCLC 47.4% | SN12C renal 39.2% | UO-31 renal 39.2% | TK-10 renal 61.6% | ACHN renal 42.3% | CAKI-1 renal 27.5% | MOLT-4 leukemia 20.4%

CCOC(=O)c1[nH]c2c(c1C)-c1[nH]c(=O)c(S(=O)(=O)c3ccccc3)cc1SC2
active: EKVX NSCLC 8.42% [100 µM]
inactive: SK-MEL-2 melanoma 56.4% [100 µM] | SN12C renal 59.5% [100 µM] | UO-31 renal 54.2% [100 µM] | TK-10 renal 13.1% [100 µM] | ACHN renal 20.9% [100 µM] | CAKI-1 renal 16.2% [100 µM] | A498 renal 21.4% [100 µM] | CCRF-CEM leukemia 52.1% [100 µM] | MOLT-4 leukemia 57.3% [100 µM]

CC(C)(C)n1cc(-c2ccnc(NCCCNS(=O)(=O)c3cccc4ccccc34)c2)c(-c2cccc(F)c2)n1
inactive: SK-MEL-2 melanoma 107% | EKVX NSCLC 68.6% | SN12C renal 73.3% | UO-31 renal 65.9% | TK-10 renal 97% | ACHN renal 91.5% | CAKI-1 renal 94.3% | A498 renal 29.2% | CCRF-CEM leukemia 56.9% | MOLT-4 leukemia 57.9%

O=C(/C=C(O)/C=C/c1cccc2[nH]ccc12)/C=C/c1cccc2[nH]ccc12
inactive: SK-MEL-2 melanoma 85.9% | EKVX NSCLC 97.8% | SN12C renal 82.5% | UO-31 renal 52% | TK-10 renal 83.9% | ACHN renal 84.4% | CAKI-1 renal 74.6% | A498 renal 112% | CCRF-CEM leukemia 65.4% | MOLT-4 leukemia 59.2%

CC(C)(C)n1cc(-c2ccnc(NCCNS(=O)(=O)c3ccc(O)cc3)c2)c(-c2cccc(O)c2)n1
inactive: SK-MEL-2 melanoma 108% | EKVX NSCLC 104% | SN12C renal 98.3% | UO-31 renal 91.2% | TK-10 renal 116% | ACHN renal 98.2% | CAKI-1 renal 103% | A498 renal 88.8% | CCRF-CEM leukemia 92.7% | MOLT-4 leukemia 95.1%

CN1CCN(Cc2ccc(NC(=O)c3cncc(C#Cc4cnc5ccc(Cl)nn45)c3)cc2C(F)(F)F)CC1
active: SK-MEL-2 melanoma -46.1% | EKVX NSCLC -22% | SN12C renal 0.38% | UO-31 renal -11.5% | TK-10 renal 5.85% | ACHN renal 1.09% | CAKI-1 renal -13.6% | A498 renal -8.2% | CCRF-CEM leukemia 2.17% | MOLT-4 leukemia 3.14%

Source: PubChem BioAssay (NCI)
